Source: PubChem
Pf growth 96h: Primary qHTS for delayed death inhibitors of the malarial parasite plastid, 96 hour incubation | P. falciparum luciferase reporter growth, 96 h | Potency, µM (doses to about 28.7 µM), inactives show top-dose activity change, negative = inhibition, hits mostly inhibitors | 320,000 tested, 6.9% active | AID 504834, 2011; also: potency is read from the fitted curve at half-maximal effect; % is scaled to controls: 0 for no effect and ±100 for the full control effect
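P. falciparum expressing integrated firefly luciferase, in erythrocytes at 2% hematocrit, 0.05% parasitemia, incubated with compounds 96 h at 37 C, 5% CO2. Growth inhibition read as loss of luminescence; two-generation exposure targets delayed-death apicoplast inhibitors.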
Shiga inhibitor: A qHTS for Small Molecule Inhibitors of Shiga Toxin. 290,000 tested, 9.2% active. Vero cells, Shiga toxin protein synthesis inhibition reporter. AID 2315, 2010. inhibition, % at 38.7 µM; in the data active = inhibition mostly above about 28%, no sharp cut-off; inactive = mostly below about 43%; also: 0% is about no effect
CHX counter: Cycloheximide Counterscreen for Small Molecule Inhibitors of Shiga Toxin. max response, %. cell reporter, cycloheximide protein synthesis inhibition counterscreen. 300,000 tested, 12% active. AID 2314, 2010; in the data active = max response mostly above about 13%, no sharp cut-off; inactive = mostly below about 14%; also: read at 38.3 µM for the half of the compounds with a filed dose; 0% is about no effect
HCMV inh: qHTS Assay for inhibitors of the human cytomegalovirus (HCMV). HFF cells, HCMV-luciferase reporter, 72 h; active compounds read low. activity change, negative = inhibition, % at 57.5 µM. 410,000 tested, 4.5% active. AID 1259415, 2018; in the data active = activity change below about -60%; inconclusive = no clear call, values can overlap the other calls; inactive = above about -39%; also: % is scaled to controls: 0 for no effect and ±100 for the full control effect
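Luciferase read-out from HCMV-luciferase-infected HFFs (MOI 1 PFU/cell) 72 h post infection at 37C; compounds added after 16 h cell attachment; activity normalized between buffer-only basal and Salinomycin (10uM) inhibitor controls.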
HCV inhibitor: qHTS Assay for Inhibitors of Hepatitis C Virus (HCV); Huh7.5.1 HCVcc-Cre infection, luciferase reporter, 44 h; Potency, µM (titrated, usually from 41.8 µM), for the others: at the top dose activity change, negative = inhibition, hits mostly inhibitors; AID 651820, 2012; 340,000 tested, 3.4% active; also: potency is read from the fitted curve at half-maximal effect; % is scaled to controls: 0 for no effect and ±100 for the full control effect
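HCVcc-Cre virus at an moi near 0.5 was added right after compound to cells cultured 4 h from seeding (1,000 cells/well). Luciferase activity was determined 44 h later, 15 min after substrate addition at RT.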
Pf growth 48h: Primary qHTS for delayed death inhibitors of the malarial parasite plastid, 48 hour incubation; P. falciparum luciferase growth in erythrocytes, 48 h; Potency, µM (top dose mostly 28.7 µM), for inactives: top-dose activity change, negative = inhibition, usual class: inhibitors; 310,000 tested, 5.9% active; also: potency is read from the fitted curve at half-maximal effect; % is scaled to controls: 0 for no effect and ±100 for the full control effect
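Luminescence readout; reporter = integrated firefly luciferase in P. falciparum. RBC culture at 2% hematocrit, 0.1% parasitemia final, 37 C/5% CO2; decreased signal taken as growth inhibition.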
The depositor's hits bear a star; i = inactive; ? = inconclusive; · = not tested or not shown; [ ] = another dose, or the depositor's remark. An excerpt weighted towards active compounds, which were near 21% of everything screened. Unless noted, calls follow the shape of the dose curve; as a rule, active = well fitted inhibition curve with a large enough effect; inconclusive = small, poorly fitted or top-dose-only effect, or another doubt; inactive = no such curve, though single readings can be large or run the other way.

SMILES	Pf growth 96h	Shiga inhibitor	CHX counter	HCMV inh	HCV inhibitor	Pf growth 48h
Nc1nc(SCc2cccc([N+](=O)[O-])c2)n[nH]1	-6%	-5	-1	17	13%	1%
CCN(CC)c1ccc2c(cc1=O)[C@@H](NC)CCc1cc(OC)c(OC)c(OC)c1-2	-10%	15	8	-92*	0%	?
O=C(O)CCC(=O)Nc1ccccc1C(=O)N1CCN(c2ccc(Cl)cc2)CC1	15%	1	-4	-13	-1%	-6%
CCOC(=O)c1ccc(NC(=O)NCc2ccccc2OC)cc1	13µM*	15	3	-4	11µM*	?
Cc1cc(C)nc(N2CCN(c3ccc(F)cc3)CC2)n1	78%	2	2	-24	10µM*	?
O=C(c1ccc(C(F)(F)F)cc1)C1CCCN(C(=O)CCc2ccncc2)C1 (centres undefined)	?	22	9	-21	11µM*	?
CCCC(=O)Nc1ccc2c(c1)nc1n2CCOC1	1%[5.75 µM]	27	-2	-17	20%	11%
C=CC[N+](C)(C)c1ccc(CCC(=O)CCc2ccc([N+](C)(C)CC=C)cc2)cc1	0.15µM*	·	·	2	-4%	0.15µM*
COCCCN=C1NN=C(c2cc(C)n(Cc3ccco3)c2C)CS1	18%	127*	40*	19	-3%	51%
NS(=O)(=O)c1ccc(N2N=C(c3ccccc3)CC2c2ccccc2Br)cc1 (centres undefined)	·	·	·	-12	-40%	·
O=C(C(=O)N1CCCCC1)c1c(-c2ccccc2)[nH]c2ccccc12	?	-15	-1	-37	-30%	-11%[0.00184 µM]
CCc1ccc(CNCc2c(C(=O)O)n(Cc3ccc(C)cc3)c3cc(C)ccc23)cc1	·	·	·	-94*	·	·
Cc1ccccc1NC(=O)CSc1nc2ncc(Cl)cc2[nH]1	32%	-3	-5	-13	-11%	17%
CCN(CC)S(=O)(=O)c1cc(OC)c(C)cc1C	-7%	-3	-3	2	12%	22%[1.15 µM]
O=c1c(C=Nc2ccc(Oc3ccccc3)cc2)c[nH]n1-c1cccc(Cl)n1	17%	-10	-6	-65*	16%	5%
Cc1ccc(Cn2ccc(NC(=O)c3nn(C)cc3Cl)n2)cc1	182%	92*	38*	3	11%	142%
COc1ccccc1N(CC(O)Cn1nc(C)cc1C)S(=O)(=O)c1ccccc1 (centres undefined)	?	51	2	?	1%	-16%
C=CCn1c(=NC(=O)C2COc3ccccc3O2)sc2cccc(OC)c21 (centres undefined)	1.2µM*	22	-2	?	4%	7.4µM*
COC(=O)c1ccccc1Nc1ccnc(Cl)n1	·	·	·	-25	12%	·
Cc1ccccc1OCC(=O)OCC(=O)c1cc(C)n(C2CC2)c1C	16%	·	·	-22	12%	16%
Cn1ccnc1C(OC(=O)c1ccccc1)C(F)(F)F (centres undefined)	19%	-12	-1	17	-21%	20%
Cn1c(=O)c2c(nc(OC3CCCCCC3)n2C)n(C)c1=O	·	·	·	?	28%	·
O=C(N/N=C/c1ccc(OC(=O)c2ccc(Br)cc2)cc1)c1ccncc1	48%	-2	4	13	18%	?
Nc1[nH]ncc1N=Nc1ccc(Cl)cc1	82%	98*	55*	160	-1%	·
CC(C)c1ccc(OCC(=O)Nc2cccc(C(=O)Nc3ccccc3C(=O)O)c2)cc1	9.3µM*	-2	1	-39	8%	?
SMILES	Pf growth 96h	Shiga inhibitor	CHX counter	HCMV inh	HCV inhibitor	Pf growth 48h
Cc1ccc(S(=O)(=O)N(C)c2ccc(C(=O)NCC(c3ccco3)N3CCCC3)cc2)cc1 (centres undefined)	·	·	·	-18	·	·
Cc1ccc(OCC(=O)N(Cc2ccco2)c2ccccn2)cc1	·	·	·	-28	·	·
CCCCOC(=O)CSc1n[nH]c(=O)[nH]c1=O	13µM*	16	1	28	0%	·
COc1ccc(-n2c(SCc3ccccc3F)nc3c([nH]c4ccccc43)c2=O)cc1	·	·	·	-5	·	·
COC(=O)c1ccccc1S(=O)(=O)NNC(=O)C12CC3CC(CC(C3)C1)C2	·	·	·	-4	18%	·
CCN(c1ccccc1)S(=O)(=O)c1ccc(Cl)c(NC(=O)COC(=O)c2cc(O)c3ccccc3c2O)c1	12µM*	36*	12*	·	·	13µM*
CCOC(=O)[C@H]1[C@H]2COc3cc(OC)ccc3[C@@H]2N2C(=O)c3cc(F)ccc3NC(=O)[C@@]12C	10µM*	·	·	-16	1%	9.3µM*
COc1cc(-c2n[nH]c3ccnc(-c4cccc(OC(F)(F)F)c4)c23)cc(OC)c1OC	·	·	·	-18	·	·
C=C1[C@@H](O)[C@H](CC(C)C)N(Cc2ccccc2Br)S1(=O)=O	·	·	·	-32	-5%	·
CCN(CC)CCN(Cc1cc2ccc(C)cc2[nH]c1=O)C(=O)Nc1ccc(Cl)cc1	?	78*	38*	4	?	?
Cc1ccc(NC(=O)NCCCc2ccccc2)cc1	1%	83*	35*	16	-22%	-22%
CC/C(=N/Nc1ccccc1)c1cnnc(-c2ccccc2)n1	0.1µM*	12	4	?	8.9µM*	0.13µM*
CCc1ccc(-n2c(=O)c3sc4ccccc4c3n(CC(=O)NC3CCCC3)c2=O)cc1	·	·	·	-7	·	·
O=S1(=O)CCN(CCCc2ccccc2)CC1	·	·	·	-7	·	·
COc1ccc(O[C@H]2C=C[C@@H](c3ccccc3)O[C@@H]2COC(=O)CC/C(C)=N/O[C@H](C)c2cn([C@@H]3COC[C@H]3O)nn2)cc1	?	-7	-4	·	-8%[8.37 µM]	15µM*
CCN(CC)CCn1c(SCC(=O)Nc2ccc3c(c2)CCC3)nc2ccccc2c1=O	-117%	·	·	-33	?	?
CCOc1ccc(CC2c3cc(OCC)c(OCC)cc3CCN2C(=O)c2cc(OC)c(OC)c(OC)c2)cc1OCC (centres undefined)	1.3µM*	2	-3	26	?	1.5µM*
Cc1ccc(C(=O)NCC(=O)OCC(=O)c2c(N)n(C)c(=O)n(C)c2=O)cc1C	·	·	·	-7	20%	·
OC(CNCc1ccco1)Cn1c2ccc(Br)cc2c2cc(Br)ccc21 (centres undefined)	0.29µM*	10	-4	33	?	·
CC(C)Cc1nc(N2CCN(C(=O)Cc3ccccc3)CC2)c(C#N)c2c1COC(C)(C)C2	2%[5.75 µM]	-12	-7	·	·	-25%
CC(C)(C)c1cc(CN2CCOCC2)c(C(=O)O)o1	3.3µM*	-6	-2	30	-6%	11%
